From PubChem BioAssay (NCATS) come the findings set out here.

Structures are written as SMILES. Results filed as inconclusive are left out. A call without a number means that no potency is given here. Active and inactive are the calls of the source. Unless noted, calls come from the whole dose curve; as a rule, active = well fitted curve in the direction sought with a large enough effect; inconclusive = small, poorly fitted or top-dose-only effect, or another doubt; inactive = no such curve, though single readings can be large; an effect the other way counts as inactive or inconclusive. Residues, ends and D or L forms follow the SMILES beside them. *: point of attachment. Cbz = O=C(OCc1ccccc1)*

Tested on in one assay: not listed separately
The experiment in a line: qHTS for Inhibitors of Cell Surface uPA Generation: Validation Assay (AID 493164).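 Note: RAW 264.7 macrophage cells exposed to compound for 18 h.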 The settings on record: mouse cells, plasminogen activation; series mostly up to 38.3 µM. In short, it runs like this:
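ATP-Lite luminescence read-out: ATP remains high when uPA activity-dependent LF translocation into the cytoplasm is blocked. RAW 264.7 cells, 18 h compound exposure at 37 C; 7-point titration, 2.45 nM to 38.3 uM final.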
(In general: Quantitative high-throughput screening tests each substance at several concentrations.)
As for `COc1ccc(C(=O)NCc2cccnc2)cc1C(=O)NCc1cccnc1`, the compound was classed as inactive.

Consider `O=c1cc(O)cc(/C=C/c2ccc(O)c(O)c2)o1`, for which the outcome was inactive.

Regarding `Oc1ccc(/C=C/c2ccc(/C=C/c3ccc(O)cc3)c(Br)c2)cc1`, the compound was called inactive.

For the compound `COc1cc(CC(=O)O)ccc1O`, the compound was called inactive.

For `Cc1ccc([N+](=O)[O-])cc1S(=O)(=O)N(C)C`, the call was inactive.

For the compound `Nc1ncnc2c1nc(Sc1ccc(Cl)cc1)n2[C@H]1OC2COP(=O)(O)O[C@@H]2C1O` (stereo partly specified), the call was inactive.

Regarding `COc1cc(/C=C(\C#N)C(=O)c2ccc(O)c(O)c2)cc(I)c1O`, the compound was classed as inactive.

In the case of `Nc1nc2c(cnn2CCc2ccccc2)c2nc(-c3ccco3)nn12`, the result was inactive.

As for `S=C(S)N1CCCC1`, the compound was classed as inactive.

Take `CC(C)NC[C@H](O)COc1ccc(CC(N)=O)cc1`: the result was inactive.

For `CC(/C=C/c1cccc(Oc2ccc(F)cc2)c1)N(O)C(N)=O` (stereo unspecified), the compound was called inactive.

As to `O=C(OCCN1CCOCC1)C1(c2ccccc2)CCCCC1`, the compound was classed as inactive.

With `Cc1nc2n(c(=O)c1CCN1CCC(c3noc4cc(F)ccc34)CC1)CCCC2O` (stereo unspecified), the outcome was inactive.

On to `Cc1nc2c(OCc3ccccc3)cccn2c1CC#N`, for which the result was inactive.

As to `COc1ccc2c(c1)CCC1C2CC[C@@]2(C)C1CC[C@@H]2NCCCCCCN1C(=O)C=CC1=O` (stereo partly specified), the compound was classed as inactive.

For `Nc1nc2[nH]c(=O)cnc2c(=O)[nH]1`, the compound was classed as inactive.

As for `NC1(C(=O)O)CCc2cc(C(=O)O)ccc21` (stereo unspecified), the outcome was inactive.

`COc1ccc(-c2cc3ncc(C)n3c(Nc3ncccc3C(N)=O)n2)cc1OC`: the call was inactive.

Consider `CC(N)=O`, for which the call was inactive.

Regarding `CC(C)[C@H](NC(=O)OCc1ccccc1)C(=O)N[C@H](C=O)Cc1ccccc1` (Cbz-Val-Phe-aldehyde), the call was inactive.

With `CNCCc1cnc(CCC(c2ccccc2)c2ccccc2)[nH]1`, the compound was called inactive.

For `c1ccc(C(NCCNC(c2ccccc2)c2ccccc2)c2ccccc2)cc1`, the outcome was inactive.

For `CC(C)(C)c1ccc(/C=C/C(=O)Nc2ccc3c(c2)OCCO3)cc1`, the compound was classed as inactive.

In the case of `O=c1oc(Cl)c(Cl)c2ccccc12`, the compound was classed as inactive.

Regarding `Nc1ccc2c3c(cccc13)C(=O)NC2=O`, the outcome was inactive.

With `CN(CC[C@@H](Oc1ccc(C(F)(F)F)cc1)c1ccccc1)CC(=O)O`, the compound was classed as inactive.

For the compound `COc1cc(C(O)C(=O)O)ccc1O` (stereo unspecified), the call was inactive.

Take `CCCCCCCC/C=C\CCCCCCCC(=O)NCCc1ccc(O)c(O)c1`: the outcome was inactive.

As to `COc1ccccc1N1CCN(CCCCNC(=O)c2ccc3ccccc3c2)CC1`, the call was inactive.

`CCCCCCC(=O)OC1CC(C)(C)NC(C)(C)C1`: the compound was classed as inactive.

Regarding `c1ccc(C(NCc2cccnc2)(c2ccccc2)c2ccccc2)cc1`, the compound was called inactive.

Regarding `NCC(O)(CS(=O)(=O)O)c1ccc(Cl)cc1` (stereo unspecified), the outcome was inactive.

Regarding `COc1cc(CNC(=O)CCCCCCC(C)C)ccc1O`, the compound was classed as inactive.

`CSC(=N)N`: the call was inactive.

As for `O=C(O)/C=C/c1cnc[nH]1`, the call was inactive.

Turning to `N=C(N)SCCc1cnc[nH]1`, the call was inactive.

In the case of `CC1=C(/C=C/C(C)=C/C=C/C(C)=C\C(=O)O)C(C)(C)CCC1`, the call was inactive.

Consider `NC1CONC1=O` (stereo unspecified), for which the call was inactive.

Tested on in another assay: not listed separately
In words: Validation screen for small molecules that induce DNA re-replication in SW480 colon adenocarcinoma cells (AID 504364). Particulars: DNA re-replication phenotype (high-content imaging); series mostly up to 46.1 µM. The procedure, abridged: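 Image-based DNA content read-out: Hoechst stain 40 min, total nuclear fluorescence intensity (ex 405 nm, em 500-530 nm) after 48 h compound exposure of 250 SW480 cells/well at 37 C, 5% CO2, versus DMSO vehicle.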
As for `COc1ccc(C(=O)NCc2cccnc2)cc1C(=O)NCc1cccnc1`, the Potency result was “inactive”.

`O=c1cc(O)cc(/C=C/c2ccc(O)c(O)c2)o1`: the Potency result was “inactive”.

As to `COc1cc(CC(=O)O)ccc1O`, the Potency result was “inactive”.

In the case of `Cc1ccc([N+](=O)[O-])cc1S(=O)(=O)N(C)C`, the Potency entry was “inactive”.

As to `COc1cc(/C=C(\C#N)C(=O)c2ccc(O)c(O)c2)cc(I)c1O`, the Potency entry is “inactive”.

With `S=C(S)N1CCCC1`, the Potency result was “inactive”.

For the compound `CC(C)NC[C@H](O)COc1ccc(CC(N)=O)cc1`, the Potency result is “inactive”.

Consider `CC(/C=C/c1cccc(Oc2ccc(F)cc2)c1)N(O)C(N)=O` (stereo unspecified), for which the Potency entry was “inactive”.

With `O=C(OCCN1CCOCC1)C1(c2ccccc2)CCCCC1`, the Potency result was “inactive”.

As for `Cc1nc2c(OCc3ccccc3)cccn2c1CC#N`, the Potency entry was “inactive”.

Consider `COc1ccc2c(c1)CCC1C2CC[C@@]2(C)C1CC[C@@H]2NCCCCCCN1C(=O)C=CC1=O` (stereo partly specified), for which the Potency result is “inactive”.

`Nc1nc2[nH]c(=O)cnc2c(=O)[nH]1`: the Potency result was “inactive”.

`NC1(C(=O)O)CCc2cc(C(=O)O)ccc21` (stereo unspecified): the Potency entry is “inactive”.

For the compound `CC(N)=O`, the Potency result is “inactive”.

Turning to `CC(C)[C@H](NC(=O)OCc1ccccc1)C(=O)N[C@H](C=O)Cc1ccccc1` (Cbz-Val-Phe-aldehyde), the Potency entry is “inactive”.

On to `O=c1oc(Cl)c(Cl)c2ccccc12`, for which the Potency result was “inactive”.

For `Nc1ccc2c3c(cccc13)C(=O)NC2=O`, the Potency entry is “inactive”.

Regarding `COc1cc(C(O)C(=O)O)ccc1O` (stereo unspecified), the Potency result was “inactive”.

In the case of `CCCCCCCC/C=C\CCCCCCCC(=O)NCCc1ccc(O)c(O)c1`, the Potency entry is “inactive”.

With `COc1ccccc1N1CCN(CCCCNC(=O)c2ccc3ccccc3c2)CC1`, the Potency entry is “inactive”.

Turning to `NCC(O)(CS(=O)(=O)O)c1ccc(Cl)cc1` (stereo unspecified), the Potency entry is “inactive”.

With `COc1cc(CNC(=O)CCCCCCC(C)C)ccc1O`, the Potency entry was “inactive”.

With `CSC(=N)N`, the Potency entry was “inactive”.

For `O=C(O)/C=C/c1cnc[nH]1`, the Potency entry is “inactive”.

With `N=C(N)SCCc1cnc[nH]1`, the Potency result is “inactive”.

Consider `CC1=C(/C=C/C(C)=C/C=C/C(C)=C\C(=O)O)C(C)(C)CCC1`, for which the Potency entry is “inactive”.

On to `NC1CONC1=O` (stereo unspecified), for which the Potency entry is “inactive”.

Another assay deals with Peptidyl-prolyl cis-trans isomerase NIMA-interacting 1 (Homo sapiens) (UniProt Q13526). In words: qHTS Validation Assay to Find Inhibitors of Pin1 (AID 504536; active = well fitted inhibition curve with a large enough effect in the polarisation, with a control signal flat, not every such curve was filed as active; the % refers to the polarisation). Particulars: Pin1 fluorescence polarization peptide binding assay; series mostly up to 57.5 µM. In short, it runs like this: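 Fluorescence polarization competition: compounds (titration) displace HiFluor-488-labeled Pin1-1b peptide from Pin1 (0.3 uM final) in pH 7.5 HEPES buffer with DTT, 10 min at room temperature; %Activity normalized to no-enzyme wells, curves fitted.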
Sequence of Peptidyl-prolyl cis-trans isomerase NIMA-interacting 1 (Homo sapiens) (Q13526 whole entry, looked up): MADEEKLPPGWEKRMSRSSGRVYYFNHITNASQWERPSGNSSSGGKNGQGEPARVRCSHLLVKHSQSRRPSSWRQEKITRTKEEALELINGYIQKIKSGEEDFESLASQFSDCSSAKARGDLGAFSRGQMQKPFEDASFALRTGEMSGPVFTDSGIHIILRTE
As for `Oc1ccc(/C=C/c2ccc(/C=C/c3ccc(O)cc3)c(Br)c2)cc1`, the Potency result was “inactive”.

As for `COc1cc(CC(=O)O)ccc1O`, the Potency result is “inactive”.

On to `Cc1ccc([N+](=O)[O-])cc1S(=O)(=O)N(C)C`, for which the Potency result was “inactive”.

In the case of `Nc1ncnc2c1nc(Sc1ccc(Cl)cc1)n2[C@H]1OC2COP(=O)(O)O[C@@H]2C1O` (stereo partly specified), the Potency entry is “inactive”.

On to `Nc1nc2c(cnn2CCc2ccccc2)c2nc(-c3ccco3)nn12`, for which the Potency entry is “inactive”.

`S=C(S)N1CCCC1`: the Potency result is “inactive”.

Consider `CC(C)NC[C@H](O)COc1ccc(CC(N)=O)cc1`, for which the Potency entry is “inactive”.

As for `CC(/C=C/c1cccc(Oc2ccc(F)cc2)c1)N(O)C(N)=O` (stereo unspecified), the Potency result was “inactive”.

Regarding `O=C(OCCN1CCOCC1)C1(c2ccccc2)CCCCC1`, the Potency entry is “inactive”.

As for `Cc1nc2n(c(=O)c1CCN1CCC(c3noc4cc(F)ccc34)CC1)CCCC2O` (stereo unspecified), the Potency entry is “inactive”.

Regarding `Cc1nc2c(OCc3ccccc3)cccn2c1CC#N`, the Potency entry is “inactive”.

As for `COc1ccc2c(c1)CCC1C2CC[C@@]2(C)C1CC[C@@H]2NCCCCCCN1C(=O)C=CC1=O` (stereo partly specified), the Potency result was “inactive”.

For `Nc1nc2[nH]c(=O)cnc2c(=O)[nH]1`, the Potency entry was “inactive”.

Consider `COc1ccc(-c2cc3ncc(C)n3c(Nc3ncccc3C(N)=O)n2)cc1OC`, for which the Potency entry is “inactive”.

Consider `CC(C)[C@H](NC(=O)OCc1ccccc1)C(=O)N[C@H](C=O)Cc1ccccc1` (Cbz-Val-Phe-aldehyde), for which the Potency result is “inactive”.

Consider `CNCCc1cnc(CCC(c2ccccc2)c2ccccc2)[nH]1`, for which the Potency result is “inactive”.

As for `c1ccc(C(NCCNC(c2ccccc2)c2ccccc2)c2ccccc2)cc1`, the Potency entry is “inactive”.

As to `CC(C)(C)c1ccc(/C=C/C(=O)Nc2ccc3c(c2)OCCO3)cc1`, the Potency entry is “inactive”.

As for `O=c1oc(Cl)c(Cl)c2ccccc12`, the Potency entry is “inactive”.

For the compound `CN(CC[C@@H](Oc1ccc(C(F)(F)F)cc1)c1ccccc1)CC(=O)O`, the Potency entry is “inactive”.

Regarding `COc1cc(C(O)C(=O)O)ccc1O` (stereo unspecified), the Potency entry is “inactive”.

With `CCCCCCCC/C=C\CCCCCCCC(=O)NCCc1ccc(O)c(O)c1`, the Potency entry was “inactive”.

Regarding `COc1ccccc1N1CCN(CCCCNC(=O)c2ccc3ccccc3c2)CC1`, the Potency entry is “inactive”.

In the case of `CCCCCCC(=O)OC1CC(C)(C)NC(C)(C)C1`, the Potency entry was “inactive”.

Regarding `c1ccc(C(NCc2cccnc2)(c2ccccc2)c2ccccc2)cc1`, the Potency entry was “inactive”.

Take `NCC(O)(CS(=O)(=O)O)c1ccc(Cl)cc1` (stereo unspecified): the Potency entry was “inactive”.

As for `COc1cc(CNC(=O)CCCCCCC(C)C)ccc1O`, the Potency entry is “inactive”.

`CSC(=N)N`: the Potency result was “inactive”.

Turning to `O=C(O)/C=C/c1cnc[nH]1`, the Potency result is “inactive”.

`N=C(N)SCCc1cnc[nH]1`: the Potency result is “inactive”.

Turning to `NC1CONC1=O` (stereo unspecified), the Potency entry was “inactive”.
